# Test results as given in PubChem BioAssay AID620 (Sanford-Burnham Center for Chemical Genomics, 2007).
# Among all 87,000 compounds or so, about 360 (0.41%) were called active. Shown is part of a subset that was picked to be rich in actives. Unmarked numbers belong to inactive results. Cut-off read from the data, not from the text of the source: active = cytotoxicity above about 50%; inactive = the rest.
# Assay: HT1080 cell viability loss – fluorescence readout (AID 620);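 note: cells exposed to compound overnight then 4 h with Alamar Blue; 0% = vehicle DMSO and 100% = killing control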
# Settings: at 10 µM, hits give high values
row,SMILES,cytotoxicity
1,CC(=O)c1ccc(OC(C)C)c(CN2CCCCC2)c1,1.8%
2,Fc1ccc(Br)cc1C1C=C(c2ccc(Br)cc2)Nc2ncnn21 (stereo unspecified),-11.5%
3,CO/N=C/NC(=O)Cc1cn(-c2ncc(C(F)(F)F)cc2Cl)c2ccccc12,7.8%
4,COc1ccc(C2=NOC(C(=O)NCc3cccs3)C2)cc1OC (stereo unspecified),59.8% (active)
5,Cc1nnc(SCCn2c(N3CCN(C)CC3)nc3c2c(=O)[nH]c(=O)n3C)s1,-10.1%
6,COc1ccc(OC)c(C2=Nn3c(nnc3-c3cc(OC)c(OC)c(OC)c3)SC2)c1,64.1% (active)
7,Cc1ccc(S(=O)(=O)N2CCN(C(=O)CN3CCOCC3)C2c2ccccc2)cc1 (stereo unspecified),1.5%
8,CC1=CC(C)(C)N(S(=O)(=O)c2ccc(C)cc2)c2ccc(C)cc21,64.1% (active)
9,C/C=C/COC(=O)c1[nH]c2c(c1C)C(=O)CC(c1ccco1)C2 (stereo unspecified),65.5% (active)
10,Cc1csc(NC(=O)c2cc3c(s2)CCCCC3)n1,-7.3%
11,CCN(CC)S(=O)(=O)c1cccc(-c2nnc(SCC(=O)NC3CCCC3)n2N)c1,-9.2%
12,COC(=O)C1=C(COc2ccccc2)NC(=O)NC1c1ccc2ccccc2c1 (stereo unspecified),-5.7%
13,Cc1cc(C(=O)NCCCN2CCN(C3CCCCC3)CC2)n(-c2ccccc2)n1,13.2%
14,COc1cc(C2C(C#N)=C(C)NC3=C2C(=O)c2ccccc23)cc(OC)c1OC (stereo unspecified),68.6% (active)
15,CCn1c(SCc2ccccc2)nnc1-c1ccc(S(=O)(=O)N2CCCCC2)cc1,-8.1%
16,CC(C)(C)N(Cc1ccccc1)C(=O)c1ccc2c(c1)OCCO2,-6.6%
17,CCc1nnc(NC(=O)Cn2nc(-c3ccccc3OC)ccc2=O)s1,10.1%
18,CCOc1cc(S(=O)(=O)N2CCC(Cc3ccccc3)CC2)c(OCC)cc1-n1cnnn1,-6.4%
19,Cc1nnc(SCC(=O)c2cc(C)n(-c3ccc4c(c3)OCO4)c2C)s1,61.4% (active)
20,Cc1nnc(SCC(=O)Nc2cc(C(F)(F)F)ccc2N2CCOCC2)o1,7%
21,CCOc1ccc(NC(=O)c2cc3cc4ccc(OC)cc4nc3o2)cc1,-4.9%
22,Cc1ccc2[nH]c(=O)c(-c3nc4cc(C)ccn4c3NCc3ccco3)cc2c1,-1.5%
23,Oc1ccc(-c2csc(-c3ccccc3)n2)cc1O,15.6%
24,O=C(Nc1nc(-c2cc(Cl)sc2Cl)cs1)c1cccs1,-0.1%
25,CCN1C(=C2C(=O)c3ccccc3C2=O)C=Cc2ccccc21,12.1%
26,COc1ccc(N/N=C(\C=N\O)C(=O)c2ccc(OC)cc2)cc1,59% (active)

row,SMILES,cytotoxicity
1,O=C(Nc1ccc2c(c1)OCO2)OCc1ccccc1,13.2%
2,CCOc1ccc2nc(NCCO)[nH]c2c1,-12%
3,CCOCCOC(=O)c1[nH]c2c(c1C)C(=O)CC(c1ccc(N(C)C)cc1)C2 (stereo unspecified),-3.6%
4,Cc1cnc(C(=O)OCC(=O)N2c3ccccc3NC(=O)C2(C)C)cn1,-0.5%
5,CCc1ccc(NC(=O)CCn2ccnc2C)cc1,-7%
6,CCCCOc1ccc(CSc2nncn2N)cc1,0.8%
7,CC1(C)CC(=O)C=C(NCCN2CCN(C(=O)Nc3ccc(Cl)cc3)CC2)C1,-6.1%
8,COc1ccc(C(=O)c2ccc(OC)c(OC)c2)cc1OC,14.8%
9,Cc1ccccc1NS(=O)(=O)c1ccc(NC(=O)c2ccco2)cc1,2.4%
10,CCOC(=O)C1=C(N)n2c(s/c(=C/c3ccccc3)c2=O)=C(C(=O)OCC)C1c1ccccc1 (stereo unspecified),-1.6%
11,COc1ccc(NC(=O)c2cc(-c3ccccc3OC)on2)cc1,38.4%
12,CCOC(=O)c1[nH]c(C)c(C(=O)N2CCc3ccccc32)c1C,57.9% (active)
13,CCOc1ccc(-c2cc(C(=O)N3CCN(c4ccccn4)CC3)c3ccccc3n2)cc1,52.4% (active)
14,CC1=C(C)/C(=N\OS(=O)(=O)c2ccccc2)C=CC1=O,70.2% (active)
15,Cc1cc(NC(=O)CCCSc2nc(-c3ccco3)cc(C(F)(F)F)n2)no1,2.7%
16,Cc1cccc(N(C(=O)Nc2ccccc2)C2=NCC(C)S2)c1 (stereo unspecified),-2.6%
17,COCCCNC(=O)c1cccc(C(=O)NCCCOC)c1,0.6%
18,CCOc1ccccc1-c1nc(-c2cc3ccccc3nc2OC)no1,-4.6%
19,Cc1cc(C(=O)OCC(=O)N2CCN(C(=O)c3ccco3)CC2)c(C)n1-c1ccc(F)cc1,-4.9%
20,CCCCOc1ccc(S(=O)(=O)Nc2cc(OC)ccc2OC)cc1,4.8%
21,Nc1nc(SCc2ccc(Cl)cc2)[nH]c(=O)c1-c1ccccc1,1.6%
22,COc1ccc(-c2cc(-c3cccs3)c(C#N)c(SCC(=O)NCc3ccccc3)n2)cc1,-5.2%
23,CCc1nc2c(sc3nc4c(cc32)COC(C)(C)C4)c(=O)n1Cc1ccco1,1.2%
24,Cn1c(=O)c2c(nc(NCc3ccccc3)n2Cc2ccc(F)cc2)n(C)c1=O,-1.5%
25,CCOc1ccc2nc(NC(=O)C3CCN(c4cnccn4)CC3)sc2c1,-5.6%
